{
  "source": "PubChem BioAssay AID620",
  "about": "(Sanford-Burnham Center for Chemical Genomics, 2007)",
  "note": "Among all 87,000 compounds or so, about 360 (0.41%) were called active. This is one part of a sample in which actives are shown more often than they occur. No stated cut-off is given here; in the data, active means cytotoxicity above about 50%; inactive means the rest.",
  "data": [
    {"assay": "cytotoxicity in HT1080 fibrosarcoma cells, cell-based, fluorescence readout (AID 620);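 further: cells exposed to compound overnight then 4 h with Alamar Blue; 0% = vehicle DMSO and 100% = killing control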", "details": "HT1080 viability, at 10 µM, active compounds read high", "values": [
      {"smiles": "Cc1cccc(N(C)C(=O)COc2cc(=O)n(C)c3ccccc23)c1", "cytotoxicity": "2% (inactive)"},
      {"smiles": "CCCCN(C)Cc1c(O)ccc2c(-c3ccccc3)cc(=O)oc12", "cytotoxicity": "11.9% (inactive)"},
      {"smiles": "CC(C)(C)c1csc(NC(=O)Cn2c(=O)oc3ccccc32)n1", "cytotoxicity": "-6.8% (inactive)"},
      {"smiles": "C=CCN1C(=O)S/C(=C/c2ccsc2)C1=O", "cytotoxicity": "2.6% (inactive)"},
      {"smiles": "Cc1nc2ccccc2n1-c1nc(-c2ccco2)cc(C(F)(F)F)n1", "cytotoxicity": "65.2% (active)"},
      {"smiles": "CN(C)c1nc(NS(=O)(=O)c2ccc(Cl)cc2)nc(N(C)C)n1", "cytotoxicity": "35.3% (inactive)"},
      {"smiles": "c1ccc(CNc2nc3ccccc3[nH]2)cc1", "cytotoxicity": "4.5% (inactive)"},
      {"smiles": "CCn1c(=O)n(CC)c2cc(S(=O)(=O)N3CCC(c4ccccc4)CC3)ccc21", "cytotoxicity": "-6.5% (inactive)"},
      {"smiles": "CSCCOC(=O)c1[nH]c2c(c1C)C(=O)CC(c1ccco1)C2", "note": "(stereo not given)", "cytotoxicity": "62.4% (active)"},
      {"smiles": "COc1cc2c(cc1OC)C1Cc3ccc(OC)c(OC)c3CN1CC2", "note": "(stereo not given)", "cytotoxicity": "-0.8% (inactive)"},
      {"smiles": "O=C(NC1CCCCCC1)C1CCN(C(=O)Cc2ccccc2)CC1", "cytotoxicity": "3.1% (inactive)"},
      {"smiles": "COc1ccc(CCNS(=O)(=O)c2ccc3c(c2)oc(=O)n3C)cc1OC", "cytotoxicity": "3.2% (inactive)"},
      {"smiles": "O=C1NCCCC1C(=O)N1CCN(C(=O)C2CCCNC2=O)CC1", "note": "(stereo not given)", "cytotoxicity": "-7.4% (inactive)"},
      {"smiles": "CS(=O)(=O)N(CC(=O)N1CCCCC1)c1sc2c(c1C#N)CCCC2", "cytotoxicity": "15.6% (inactive)"},
      {"smiles": "COC(=O)c1ccc(NC(=O)COc2ccc(S(=O)(=O)N3CCCCC3)cc2)cc1", "cytotoxicity": "-6.1% (inactive)"},
      {"smiles": "O=C(Nc1nccs1)c1ccc(S(=O)(=O)NCC2CCCCC2)cc1", "cytotoxicity": "-11.1% (inactive)"},
      {"smiles": "CC1CCCCN1CCn1c(=S)[nH]c2ncccc2c1=O", "note": "(stereo not given)", "cytotoxicity": "33.2% (inactive)"},
      {"smiles": "O=C(NCc1cccs1)C1CC(c2ccccc2O)=NO1", "note": "(stereo not given)", "cytotoxicity": "-1.4% (inactive)"},
      {"smiles": "Nc1c(C(=O)NCc2ccccc2)nnn1Cc1ccc(F)cc1", "cytotoxicity": "1.7% (inactive)"},
      {"smiles": "COc1cc(-c2nnc3n2N=C(c2ccccc2)CS3)cc(OC)c1OC", "cytotoxicity": "66.9% (active)"},
      {"smiles": "CCOC(=O)N1CCN(C(=O)c2ccc(CS(=O)(=O)c3ccc(OC)cc3)o2)CC1", "cytotoxicity": "0.8% (inactive)"},
      {"smiles": "COc1ccc(C2C(C(C)=O)=C(O)C(=O)N2C)c(OC)c1", "note": "(stereo not given)", "cytotoxicity": "5.8% (inactive)"},
      {"smiles": "Cc1csc(NC(=O)c2cc3c(s2)CCC3)n1", "cytotoxicity": "20.8% (inactive)"},
      {"smiles": "CCOC(=O)c1ccc(NC(=O)CN2CCc3ccccc3C2)cc1", "cytotoxicity": "-3.7% (inactive)"},
      {"smiles": "CCCCCCCCCCCCCCCC(O)C(N)CO", "note": "(stereo not given)", "cytotoxicity": "58.2% (active)"},
      {"smiles": "Cc1cccc(-c2noc(CCC(=O)NCc3ccco3)n2)c1", "cytotoxicity": "7.3% (inactive)"},
      {"smiles": "O=C(c1ccco1)N1CCCC(c2nc(-c3ccc(S(=O)(=O)NCc4ccccc4)cc3)no2)C1", "note": "(stereo not given)", "cytotoxicity": "-1.4% (inactive)"},
      {"smiles": "COc1ccccc1/C=N/n1c(C)nnc1-n1nc(C)cc1C", "cytotoxicity": "9.8% (inactive)"},
      {"smiles": "Cc1cccc(N2CCN(C(=O)c3ccncc3)CC2)c1C", "cytotoxicity": "21.3% (inactive)"},
      {"smiles": "COc1cc(C(=O)N2CCN(c3cc(Cl)ccc3Cl)CC2)cc(OC)c1OC", "cytotoxicity": "66% (active)"},
      {"smiles": "Cc1cc(C)cc(C(=O)N2CC(=O)Nc3ccccc32)c1", "cytotoxicity": "63.6% (active)"},
      {"smiles": "COc1ccc(C2=Nn3c(nnc3-c3ccc(OC)cc3)SC2)cc1", "cytotoxicity": "62.4% (active)"},
      {"smiles": "CCOC(=O)Cn1nc(-c2ccc(Cl)cc2)ccc1=O", "cytotoxicity": "-5% (inactive)"},
      {"smiles": "Cc1nnc(N2C(=O)C(O)=C(C(=O)c3ccco3)C2c2ccc(C(C)C)cc2)s1", "note": "(stereo not given)", "cytotoxicity": "-3.4% (inactive)"},
      {"smiles": "CCOc1cc(/C=N/n2cnnc2)c(Br)cc1O", "cytotoxicity": "62.2% (active)"},
      {"smiles": "O=C(Cn1cnc2ccccc2c1=O)OCC(=O)c1ccc2c(c1)OCCO2", "cytotoxicity": "-7.6% (inactive)"},
      {"smiles": "COc1ccc2c(c1OC)C(=O)OC2Nc1ncc(Br)cc1Br", "note": "(stereo not given)", "cytotoxicity": "6.2% (inactive)"},
      {"smiles": "Cc1cc(NC(=O)CSc2nnc3c(C)cc4cc(C)c(C)cc4n23)no1", "cytotoxicity": "11.9% (inactive)"},
      {"smiles": "O=C(CN(C(=O)Cn1nnc(-c2cccs2)n1)c1ccc2c(c1)OCCO2)NCC1CCCO1", "note": "(stereo not given)", "cytotoxicity": "-1.3% (inactive)"},
      {"smiles": "CCN1CCN(Cc2nc3c(c(=O)[nH]c(=O)n3C)n2Cc2ccccc2Cl)CC1", "cytotoxicity": "4.2% (inactive)"},
      {"smiles": "COc1ccc(CNC(=O)CSc2nc(-c3ccccc3)cc(-c3cccs3)c2C#N)cc1", "cytotoxicity": "-13.6% (inactive)"},
      {"smiles": "Cc1nc2ccc(C(=O)c3ccccc3)cc2[nH]1", "cytotoxicity": "-6.6% (inactive)"},
      {"smiles": "COC(=O)CCS(=O)(=O)c1nc(-c2ccccc2)cc(C(F)(F)F)n1", "cytotoxicity": "2.4% (inactive)"},
      {"smiles": "Cc1cc(NCCO)nc(-n2nc(C)cc2C)n1", "cytotoxicity": "-5.5% (inactive)"},
      {"smiles": "CC(=O)c1ccc(Oc2cc(C)nc(-n3nc(C)cc3C)n2)cc1", "cytotoxicity": "50.3% (active)"},
      {"smiles": "O=C(Nc1ccc2nc(-c3cccs3)[nH]c2c1)c1cccs1", "cytotoxicity": "17% (inactive)"},
      {"smiles": "CCOC(=O)c1ccccc1Nc1cn(C(C)=O)c2ccccc12", "cytotoxicity": "53.7% (active)"},
      {"smiles": "O=C1C=C(N(CCO)CCO)C2(CCCCC2)O1", "cytotoxicity": "-7.3% (inactive)"},
      {"smiles": "O=C(N1CCOCC1)C12CC3CC(C1)CC(C(=O)N1CCOCC1)(C3)C2", "cytotoxicity": "-17.8% (inactive)"},
      {"smiles": "Cc1ccccc1NCC(=O)N/N=C/C(Br)=C/c1ccccc1", "cytotoxicity": "-17.1% (inactive)"},
      {"smiles": "c1ccc(-c2cc(-c3nc(-c4ccccn4)no3)c3ccccc3n2)cc1", "cytotoxicity": "-10.1% (inactive)"},
      {"smiles": "O=C(COc1ccccc1)NCC(c1cccs1)N1CCOCC1", "note": "(stereo not given)", "cytotoxicity": "-8.1% (inactive)"},
      {"smiles": "COc1ccc(CN(Cc2cccnc2)S(=O)(=O)c2ccc(-n3cnnn3)c(C)c2)cc1OC", "cytotoxicity": "-6.9% (inactive)"},
      {"smiles": "CN(C)c1ccc(C(=O)c2ccccc2)cc1", "cytotoxicity": "-16.8% (inactive)"},
      {"smiles": "CCOC(=O)c1c(C)[nH]c(C(=O)OCC(=O)Nc2cc(C)ccc2OC)c1C", "cytotoxicity": "-1.2% (inactive)"},
      {"smiles": "Cc1nnc(SCC(=O)Nc2cc(C(F)(F)F)ccc2N2CCOCC2)o1", "cytotoxicity": "7% (inactive)"},
      {"smiles": "CN1CCN(Cc2cc(COCc3ccccc3)c3cccnc3c2O)CC1", "cytotoxicity": "43.1% (inactive)"},
      {"smiles": "CCCCCCn1c2c(c(=N)c3c1CCC3)CCC2", "cytotoxicity": "12.4% (inactive)"},
      {"smiles": "Cc1onc(-c2ccccc2)c1C(=O)Nc1cc(C(F)(F)F)ccc1N1CCOCC1", "cytotoxicity": "59.2% (active)"},
      {"smiles": "CCOC(=O)CSCC(=O)Nc1ccc(S(=O)(=O)N2CCCCC2)cc1", "cytotoxicity": "6.7% (inactive)"}
    ]}
  ]
}
